Screens: PubChem, National Center for Advancing Translational Sciences (NCATS)
FMDV inh: High Throughput Screening for Foot and Mouth Disease Virus Antivirals; Potency, µM (titrated, usually from 57.9 µM), inactives show at the highest dose activity change, negative = inhibition, hits mostly inhibitors; AID 1159524, 2015; 410,000 compounds, 1.2% hits; FMDV antiviral cell-based qHTS; calls by dose curve; tested in HEK293T cells; also: read-out not given here; potency is read from the fitted curve at half-maximal effect; % is scaled to controls: 0 for no effect and ±100 for the full control effect; nearly all actives have a fitted effect of over 45% in size
Sm TGR inh: qHTS Assay for the Inhibitors of Schistosoma Mansoni Peroxiredoxins | AID 485364, 2010 | 360,000 compounds, 3% hits | purified TGR, DTNB reduction, TNB absorbance 405 nm | Potency, µM (titrated, usually from 114 µM), for inactives: at the top dose activity change, negative = inhibition, most hits filed as inhibitors | Schistosoma mansoni thioredoxin glutathione reductase (TGR), Q962Y6; active = well fitted inhibition curve with a large enough effect; inconclusive = small, poorly fitted or top-dose-only effect; inactive = no such curve, though single readings can be large or run the other way; also: potency is read from the fitted curve at half-maximal effect; % is scaled to controls: 0 for no effect and ±100 for the full control effect; nearly all actives have a fitted effect of over 60% in size
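TGR 20 nM + NADPH 100 uM (dispensed conc.), cpd preinc 15 min RT; start with NADPH (500 uM addition) then DTNB (15 mM addition). Kinetic TNB absorbance, 405 nm filter. Four-parameter Hill fit across titration.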
Cycloheximide cs: Cycloheximide Counterscreen for Small Molecule Inhibitors of Shiga Toxin; cell reporter, cycloheximide protein synthesis inhibition counterscreen; max response, %; 300,000 compounds, 12% hits; in the data active = max response mostly above about 13%, no sharp cut-off; inactive = mostly below about 14%; also: read at 38.3 µM for the half of the compounds with a filed dose; 0% is about no effect
Shiga toxin inh: A qHTS for Small Molecule Inhibitors of Shiga Toxin | Vero cells, Shiga toxin protein synthesis inhibition reporter | inhibition, % at 38.7 µM | 290,000 compounds, 9.2% hits; in the data active = inhibition mostly above about 28%, no sharp cut-off; inactive = mostly below about 43%; also: 0% is about no effect
An asterisk follows results filed as active; [ ] = remark or other dose. A selection: hits, their analogues and other compounds. The true share with any hit is near 12%.

What do the screens show for `O=C(Nc1ccc(F)c(Cl)c1)C1Cc2ccccc2CN1S(=O)(=O)c1ccc(F)cc1` (stereo not given)?
FMDV inh: 2.7%; Sm TGR inh: 1.5%

Results for Cc1cc2c(cc3c(SCc4ccccc4Cl)nnc(C)n32)o1 ?
FMDV inh: 34.9%; Sm TGR inh: -1.6%

What do the screens show for `COc1ccc(OCC(=O)N/N=C(\C)c2ccc(OC)cc2)cc1`?
FMDV inh: 0.1%; Sm TGR inh: -4.1%; Cycloheximide cs: 20.0; Shiga toxin inh: -3.2

What do the screens show for `O=C(CSc1nnc(-c2ccccc2)o1)c1nnc(-c2ccccc2)o1`?
FMDV inh: -9.6%; Sm TGR inh: -25.5%[11.4 µM]; Cycloheximide cs: -3.0; Shiga toxin inh: -4.4

What do the screens show for `COc1ccccc1Oc1ccc(-c2cnc3ccccc3n2)cc1[N+](=O)[O-]`?
FMDV inh: 1.4%; Sm TGR inh: 3.4%; Cycloheximide cs: 61.6*; Shiga toxin inh: 72.9*

Results for CCCC(=O)Nc1ccc2c(c1)Cc1ccccc1-2 ?
FMDV inh: 58.7%; Sm TGR inh: -0.8%; Cycloheximide cs: 28.5*; Shiga toxin inh: 119.0*

What do the screens show for `COc1ccc(OCC(=O)N/N=C(\C)c2cc3ccccc3o2)cc1`?
FMDV inh: 0.0%; Sm TGR inh: -8.7%; Cycloheximide cs: 25.8*; Shiga toxin inh: 56.6*

Results for O=C(Nc1cccnc1)c1ccc([N+](=O)[O-])o1 ?
FMDV inh: -23.6%; Sm TGR inh: inconclusive; Cycloheximide cs: 38.4*; Shiga toxin inh: 70.7*

How did O=C(CSc1ncnc2c1nnn2Cc1ccccc1F)N1CCN(c2ccccc2)CC1 do in these assays?
FMDV inh: 35.5µM*; Sm TGR inh: -7.6%; Cycloheximide cs: 4.1; Shiga toxin inh: -19.8

What do the screens show for `COc1ccc(C(CC(=O)Nc2ccc(OC)c(OC)c2)N2Cc3ccccc3C2=O)cc1` (stereo not given)?
FMDV inh: 11.6%; Sm TGR inh: 11.9%

What do the screens show for `Cc1cc2c(Nc3ccc(O)cc3)ncnc2s1`?
FMDV inh: 13.7%; Sm TGR inh: 5.4%; Cycloheximide cs: 17.7; Shiga toxin inh: 43.1

What do the screens show for `Cc1noc(-c2ccc(-c3noc(-c4cccc(F)c4)n3)cc2)n1`?
FMDV inh: -11.5%; Sm TGR inh: -7.8%

What do the screens show for `CC(C)C(NS(C)(=O)=O)c1nnc2n1CCN(Cc1ccc(C#CC(C)(C)O)cc1)CC2` (stereo not given)?
FMDV inh: -0.3%

Results for C/C(CC(=O)Nc1cc(C)ccn1)=N\NC(=O)c1ccc(C)cc1 ?
FMDV inh: 2.5%; Sm TGR inh: 0.3%[57.1 µM]; Cycloheximide cs: 29.4*; Shiga toxin inh: 53.1*

Results for Nc1ccccc1C(=O)N/N=C1/C2CN3CCN(C2)CC1(Cc1ccccc1)C3 ?
FMDV inh: -4.5%; Sm TGR inh: 3.6%; Cycloheximide cs: -5.5; Shiga toxin inh: 28.6

Results for CCOc1ccc2nc(SCc3ccc(C(=O)OC)o3)[nH]c2c1 ?
FMDV inh: 2.4%; Sm TGR inh: -0.5%; Cycloheximide cs: 27.9*; Shiga toxin inh: 43.9*

What do the screens show for `Cc1cccc(C)c1NC(=O)CSc1nnc(-c2ccco2)c(-c2ccco2)n1`?
FMDV inh: -17.8%; Sm TGR inh: 1.78µM*; Cycloheximide cs: 2.1; Shiga toxin inh: 13.5

Results for O=C(Nc1cn(-c2ccccc2)nc1-c1ccc(Cl)cc1)c1ccccc1 ?
FMDV inh: -0.5%; Sm TGR inh: 11.4%; Cycloheximide cs: -1.5; Shiga toxin inh: -5.0

How did COc1cc(/C=C(\C#N)c2nc3ccccc3[nH]2)ccc1Oc1ccc([N+](=O)[O-])cn1 do in these assays?
FMDV inh: 13.5%; Sm TGR inh: -1.2%; Cycloheximide cs: 23.5*; Shiga toxin inh: 18.3

What do the screens show for `COC(=O)c1ccccc1NC(=O)N1CCC(n2c(C)nc3cccnc32)CC1`?
FMDV inh: -16.5%; Sm TGR inh: -23.9%

What do the screens show for `Cc1ccc(-n2ncc3c2CCCC3NC(=O)CCn2ccnc2C)cc1C` (stereo not given)?
FMDV inh: -12.4%

What do the screens show for `CN(C)CCCN(C(=O)c1ccc2c(c1)CCCC2)c1nc2ccc(Cl)cc2s1`?
FMDV inh: 28.2µM*; Sm TGR inh: -0.5%; Cycloheximide cs: -8.0; Shiga toxin inh: -3.1

How did Cc1cc(NO)nc(-c2ccc(Br)cc2)n1 do in these assays?
FMDV inh: 57.5%; Sm TGR inh: 0.0%; Cycloheximide cs: 47.2*; Shiga toxin inh: 108.7*

Results for Cc1cc(C(=O)NC2CCCc3c2cnn3-c2ccc(C)c(C)c2)no1 (stereo not given) ?
FMDV inh: inconclusive; Sm TGR inh: 6.2%; Cycloheximide cs: 14.6*; Shiga toxin inh: 18.6

What do the screens show for `COc1ccc(C(Nc2cc(C)ccn2)c2ccc3ccc(C)nc3c2O)cc1` (stereo not given)?
FMDV inh: -24.6%; Sm TGR inh: 0.398µM*; Cycloheximide cs: -1.0; Shiga toxin inh: 13.0

What do the screens show for `OCC[C@@H]1C[C@@H](O)[C@H](O)[C@]2(OCc3ccccc32)O1`?
FMDV inh: -2.2%; Sm TGR inh: -1.0%; Cycloheximide cs: -3.9; Shiga toxin inh: -8.8
